From PubChem BioAssay

biological target: Calmodulin-1 (Homo sapiens) (UniProt P0DP23); test: small molecules binding calmodulin-1 with EGTA – biochemical, small-molecule microarray, Cy5-labelled CALM1, profiling panel (AID 1111); settings: Cy5-CALM1 binding fluorescence, higher = more signal;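 note: labelled calmodulin applied in Tris saline Tween buffer holding calcium plus EGTA and DTT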

Question: For `Cc1cc(C)c(C(O)C2C=CC3C(=O)N(c4ccccc4)C(=O)C3N2Nc2ccc([N+](=O)[O-])cc2)c(C)c1` (stereo unspecified), which composite z-score is on record?
Answer: The composite z-score was 1.84.

Question: Which composite z-score does the source give for `Cc1ccc(S[C@]2(C(=O)O)CC(=O)N(C3CCCCC3)[C@@H]2c2ccc(CO)cc2)cc1` here?
Answer: The composite z-score was 0.381.

Question: How did the composite z-score turn out when `CCOc1cc(C(O)C2C=CC3C(=O)NC(=O)C3N2Nc2ccccn2)ccc1O` (stereo unspecified) was run?
Answer: The composite z-score was 0.384.

Question: How did the composite z-score turn out when `CC(=O)NCCCC[C@@H]1NC(=O)[C@@H]2C[C@H](C(=O)NCCCC[N+](C)(C)C)[C@H](c3cccc(OCCO)c3)N2C1=O` was run?
Answer: Its composite z-score is 0.601.

Question: Which composite z-score does the source give for `COc1ccc([Si](C)(C)[C@@H]2[C@@H](CC(=O)N(CCO)Cc3ccccc3)O[C@]3(C(=O)N(Cc4ccc(N5CCOC5=O)cc4)c4ccccc43)[C@H]2C)cc1` here?
Answer: The composite z-score was 0.515.

Question: With `COC(=O)[C@]1(Cc2ccccc2CN=[N+]=[N-])N=C(c2ccc(OCCCO)cc2)O[C@@H]1c1ccccc1CN=[N+]=[N-]` as the compound, how does the composite z-score read?
Answer: Its composite z-score is -0.11.

Question: Which composite z-score does the source give for `CN(C)C(=O)[C@]1(Cc2ccccc2N=[N+]=[N-])N=C(c2ccc(OCCCO)cc2)O[C@@H]1c1ccccc1CN=[N+]=[N-]` here?
Answer: The composite z-score was 0.668.

Question: With `CC(C)(C)OC(=O)CC[C@@]1(C(=O)N2CCCCC2)N=C(c2ccc(OCCCO)cc2)O[C@@H]1c1ccccc1CN=[N+]=[N-]` as the compound, how does the composite z-score read?
Answer: The composite z-score was 1.88.

Question: For `CCN(CC)c1ccc(N2CC=CC34O[C@@H]5/C=C\CCCOC(=O)C5[C@H]3C(=O)N(CCCCCO)[C@@H]4C2=O)cc1` (stereo partly specified), which composite z-score is on record?
Answer: The composite z-score was -1.06.

Question: Which composite z-score does the source give for `[N-]=[N+]=Nc1ccccc1C[C@]1(C(=O)NCCN2CCOCC2)N=C(c2ccc(OCCCO)cc2)O[C@H]1c1ccccc1N=[N+]=[N-]` here?
Answer: Its composite z-score is 1.1.

Question: `COC(=O)[C@]1(Cc2ccccc2CN=[N+]=[N-])N=C(c2ccc(OCCCO)cc2)O[C@@H]1c1ccccc1` was tested. Which composite z-score did it give?
Answer: The composite z-score was -0.103.

Question: Which composite z-score does the source give for `COCCOC(=O)N1C(=O)[C@@]2(c3cc(C#Cc4ccc(OC)cc4)ccc31)[C@H](C(=O)N1CCc3cc(OC)c(OC)cc3C1)[C@H]1C(=O)O[C@H](c3ccccc3)[C@H](c3ccccc3)N1[C@@H]2c1ccc(O)cc1` here?
Answer: The composite z-score was 0.111.

Question: `COCCOC(=O)N1C(=O)[C@@]2(c3cc(C#CCCO)ccc31)[C@H](C(=O)NC[C@H](O)c1ccccc1)[C@H]1C(=O)O[C@H](c3ccccc3)[C@H](c3ccccc3)N1[C@@H]2c1ccccc1OCCO` was tested. Which composite z-score did it give?
Answer: The composite z-score was 0.362.

Question: Which composite z-score does the source give for `COc1ccccc1CN1C(=O)c2ccccc2[C@@H](C(=O)NCC(C)C)[C@@H]1c1ccc(CO)cc1` here?
Answer: Its composite z-score is 0.139.

Question: With `C=CCN1C(=O)[C@@]2(O[C@@H](CCn3cc([C@H](O)c4ccccc4)nn3)[C@H]([Si](C)(C)c3ccc(OC)cc3)[C@H]2C)c2cc(NC(=O)c3ccc(OC)cc3)ccc21` as the compound, how does the composite z-score read?
Answer: The composite z-score was 0.607.

Question: Which composite z-score does the source give for `O=C(O)[C@]1(CCS(=O)(=O)c2ccccc2)N=C(c2ccc(OCCCO)cc2)O[C@@H]1c1ccccc1` here?
Answer: The composite z-score was 0.737.

Question: `CN(C)CCCN1C(=O)[C@@]2(Cc3ccccc31)c1ccccc1C(=O)N(Cc1ccccc1)[C@H]2c1ccc(CO)cc1` was tested. Which composite z-score did it give?
Answer: Its composite z-score is 0.505.

Question: With `COC(=O)C(CC#Cc1ccc2c(c1)[C@]1(C(=O)N2)[C@H](c2ccc(O)cc2)N2[C@H](c3ccccc3)[C@H](c3ccccc3)OC(=O)[C@H]2[C@@H]1C(N)=O)C(=O)OC` as the compound, how does the composite z-score read?
Answer: Its composite z-score is -1.27.

Question: How did the composite z-score turn out when `O=C1C2C=CC(C(O)c3ccc(Br)cc3)N(Nc3ccccc3)C2C(=O)N1c1ccccc1` (stereo unspecified) was run?
Answer: The composite z-score was 0.863.

Question: Which composite z-score does the source give for `O=C(O)[C@@]1(Cc2ccccc2)COC(c2ccc(OCCCO)cc2)=N1` here?
Answer: Its composite z-score is -0.106.

Question: With `COC(=O)c1ccc(OC)c(/C=C\CC(CCc2ccccc2)OC(=O)c2ccncc2)c1` (stereo unspecified) as the compound, how does the composite z-score read?
Answer: Its composite z-score is -1.61.

Question: `COC(=O)[C@@]1(Cc2ccc(OC)cc2)[C@H]2c3cc(C(=O)N4CCCC4)n(CCc4ccc(O)c(OC)c4)c3C[C@H]2CN1C(=O)c1ccccc1` was tested. Which composite z-score did it give?
Answer: Its composite z-score is 0.346.

Question: With `C[N+](C)(C)CCCC[C@@H]1NC(=O)[C@H]2C[C@@H](C(=O)NCCCCCCN)[C@@H](c3cccc(OCCO)c3)N2C1=O` as the compound, how does the composite z-score read?
Answer: Its composite z-score is 1.11.

Question: How did the composite z-score turn out when `COC(=O)[C@]1(Cc2ccccc2N=[N+]=[N-])N=C(c2ccc(OCCCO)cc2)O[C@@H]1c1ccccc1` was run?
Answer: The composite z-score was 0.279.

Question: How did the composite z-score turn out when `CC(C)N1C(=O)c2ccccc2[C@](C)(C(=O)O)[C@@H]1c1ccc(CO)cc1` was run?
Answer: The composite z-score was -0.198.

Question: `COc1ccc(C(=O)Nc2ccc3c(c2)[C@]2(O[C@@H](CCO)[C@H]([Si](C)(C)c4ccc(OC)cc4)[C@H]2C)C(=O)N3Cc2ccccc2)cc1` was tested. Which composite z-score did it give?
Answer: The composite z-score was 0.475.
